In PubChem BioAssay (EPA / NIEHS):
Where “and” joins values, the source holds several entries; their conditions need not be identical. Equal entries are not always repeated. Inconclusive results are not listed. Some structures have more than one record in an assay (separate samples or runs), and their calls can disagree. Calls of active or inactive are those of the source. How the source made its calls, unless noted: active means hit-call score of the fitted dose curve at least 0.9, where 1 is the maximum; inactive means score below 0.9.

Tests used:
[1] = read-out: Monokine induced gamma interferon (MIG), CXCL9 (gene 4283); assay: BSK_3C_MIG: BioMAP Diversity Plus: 3C Assay for Monokine induced gamma interferon (MIG) Biomarker Activity (AID 2283021); details: primary human endothelial cells (HUVEC); actives raise or lower the signal;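 on AC50: MIG protein level measured by immunoassay in the treated endothelial cultures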
How it was run: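 Endothelial primary cells (human umbilical vein) are dosed with test chemical in the 3C system. MIG levels are measured by ELISA at 24 h and fitted in both directions relative to DMSO.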

[2] = target: human Vitamin D Receptor (VDR), VDR (gene 7421) (UniProt P11473); assay: ATG_VDR_TRANS: Attagene TRANS-FACTORIAL HepG2 Assay for human Vitamin D Receptor (VDR) (AID 2283022; active means hit-call score of the fitted dose curve at least 0.9, where 1 is the maximum)
How it was run: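 Steps: transfect HepG2 with GAL4-UAS-driven reporter constructs; dose compounds 24 h; isolate RNA, reverse-transcribe, PCR-amplify with 6-FAM-labelled primer extension and HpaI digestion; quantify fragments by capillary electrophoresis relative to DMSO.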

[3] = BSK_3C_SRB: Viability Assessment in the BioMAP Diversity Plus: 3C Assay (AID 2283023); details: primary human endothelial cells (HUVEC);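 further: fitted both ways against DMSO so a hit may be signal rise or drop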
How it was run: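 Absorbance at 560 nm of sulforhodamine B-stained (0.1%) total protein served as a cytotoxicity readout in human umbilical vein endothelial cells, 24 h after chemical treatment. Signal was fitted bidirectionally relative to DMSO.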

[4] = BSK_3C_Vis: BioMAP Diversity Plus: 3C Assay for Morphology Visualization (AID 2283025); details: primary human endothelial cells (HUVEC);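 further: fitted both ways so gain or loss versus DMSO counts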
How it was run: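 Morphology read by light microscopy serves as a background control for the multiplexed 3C assay in human umbilical vein endothelial cells, taken 24 h after dosing, with DMSO as the negative control and bidirectional curve fitting.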

[5] = read-out: Pselectin, SELP (gene 6403); assay: BSK_4H_Pselectin: BioMAP Diversity Plus: 4H Assay for Pselectin Biomarker Activity (AID 2283026); details: primary human endothelial cells (HUVEC); actives raise or lower the signal
How it was run: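 Endothelial primary cells (human umbilical vein) are dosed, incubated 24 h, and assayed for surface P-selectin by ELISA; responses in either direction are fitted relative to the DMSO negative control.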

[6] = BSK_4H_SRB: Viability Assessment in the BioMAP Diversity Plus: 4H Assay (AID 2283027); details: primary human endothelial cells (HUVEC);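 further: cells exposed to compound for 24 h before staining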;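 on AC50: curves fitted both ways versus DMSO so AC50 may be loss or gain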
How it was run: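 HUVEC, 24 h post-dose; 10% TCA fix, 0.1% SRB stain, A560 nm. Total protein = overt cytotoxicity, parallel to biomarker read. Bidirectional fit vs DMSO baseline.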

[7] = BSK_BE3C_SRB: Viability Assessment in the BioMAP Diversity Plus: BE3C Assay (AID 2283028); details: primary human bronchial epithelial cells
How it was run: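 Cells (human bronchial epithelial, primary) are treated with chemicals, and after 24 h the parallel cultures are fixed in 10% TCA. These are then stained with 0.1% SRB and read at 560 nm. Gain or loss of signal is fitted relative to DMSO.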

[8] = read-out: Thrombomodulin, THBD (gene 7056); assay: BSK_3C_Thrombomodulin: BioMAP Diversity Plus: 3C Assay for Thrombomodulin Biomarker Activity (AID 2283029); details: primary human endothelial cells (HUVEC); actives raise or lower the signal
How it was run: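 Endothelial cells from umbilical vein are dosed with test chemical and incubated 24 h. Thrombomodulin is then quantified by ELISA, with DMSO serving as negative control and activity baseline.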

[9] = read-out: Urokinase-type plasminogen activator receptor (uPAR), PLAUR (gene 5329); assay: BSK_4H_uPAR: BioMAP Diversity Plus: 4H Assay for Urokinase-type plasminogen activator receptor (uPAR) Biomarker Activity (AID 2283030); details: primary human endothelial cells (HUVEC); actives raise or lower the signal
How it was run: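 Cell-surface uPAR ELISA signal, measured 24 h after dosing human umbilical vein endothelial cells, was analyzed with bidirectional fitting relative to DMSO. Parallel SRB staining of total protein tracked overt cytotoxicity.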

[10] = read-out: Vascular endothelial growth factor receptor 2 (Homo sapiens) (UniProt P35968); assay: BSK_4H_VEGFRII: BioMAP Diversity Plus: 4H Assay for Vascular endothelial growth factor receptor 2 (VEGFR2) Biomarker Activity (AID 2283031); details: primary human endothelial cells (HUVEC); actives raise or lower the signal;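 on AC50: cell-surface VEGFR2 protein level quantified by ELISA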
How it was run: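 ELISA read-out of VEGFRII in primary human umbilical vein endothelium, taken 24 h after chemical treatment. Responses are expressed relative to DMSO, with bidirectional fitting.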

[11] = read-out: Human Leukocyte Antigen - DR isotype (HLADR), HLA-DRA (gene 3122); assay: BSK_BE3C_HLADR: BioMAP Diversity Plus: BE3C Assay for Human Leukocyte Antigen - DR isotype (HLADR) Biomarker Activity (AID 2283032); details: primary human bronchial epithelial cells; actives raise or lower the signal
How it was run: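 Chemicals are dosed onto BE3C bronchial epithelial cultures of human origin and left 24 h. HLA-DR is then measured by ELISA, and the endpoint is fitted in both directions using DMSO as the activity baseline.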

[12] = read-out: Vascular cell adhesion molecule 1 (VCAM1), VCAM1 (gene 7412); assay: BSK_4H_VCAM1: BioMAP Diversity Plus: 4H Assay for Vascular cell adhesion molecule 1 (VCAM1) Biomarker Activity (AID 2283033); details: primary human endothelial cells (HUVEC); actives raise or lower the signal
How it was run: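 Chemicals are added to primary human umbilical vein endothelial cells. After 24 h, VCAM-1 levels are measured by ELISA. Values come from bidirectional fitting referenced to DMSO.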

[13] = read-out: Interferon-gamma inducible Protein 10 (IP10), CXCL10 (gene 3627); assay: BSK_BE3C_IP10: BioMAP Diversity Plus: BE3C Assay for Interferon-gamma inducible Protein 10 (IP10) Biomarker Activity (AID 2283034); details: primary human bronchial epithelial cells; actives raise or lower the signal
How it was run: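 IP-10 quantified by ELISA serves as the endpoint. Cells: primary human bronchial epithelium, read 24 h after compound addition. Activity is derived by bidirectional fitting with DMSO as negative control.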

[14] = read-out: Transforming growth factor beta 1 (TGFb1), TGFB1 (gene 7040); assay: BSK_BE3C_TGFb1: BioMAP Diversity Plus: BE3C Assay for Transforming growth factor beta 1 (TGFb1) Biomarker Activity (AID 2283036;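 further: TGF-b1 protein level measured by ELISA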); details: primary human bronchial epithelial cells; actives raise or lower the signal
How it was run: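 Bronchial epithelial primary cells are treated with test chemical, then TGF-b1 is quantified by ELISA after 24 hours. Values derive from bidirectional fitting against DMSO, with cytotoxicity checked by SRB staining in parallel cultures.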

[15] = read-out: Plasminogen activator inhibitor-1 (PAI1), SERPINE1 (gene 5054); assay: BSK_BE3C_PAI1: BioMAP Diversity Plus: BE3C Assay for Plasminogen activator inhibitor-1 (PAI1) Biomarker Activity (AID 2283037); details: primary human bronchial epithelial cells; actives raise or lower the signal
How it was run: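 Values derive from bidirectional fitting against DMSO baseline of PAI-1 levels, measured by ELISA in human bronchial epithelial cells 24 h after compound addition.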

[16] = read-out: urokinase plasminogen activator (uPA), PLAU (gene 5328); assay: BSK_BE3C_uPA: BioMAP Diversity Plus: BE3C Assay for urokinase plasminogen activator (uPA) Biomarker Activity (AID 2283038); details: primary human bronchial epithelial cells; actives raise or lower the signal
How it was run: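 Bronchial epithelial cells (human, primary); chemical 24 h; uPA by ELISA; bidirectional fit vs DMSO. SRB (0.1%, after 10% TCA fixation, 560 nm) in parallel cultures for cytotoxicity.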

[17] = read-out: Urokinase-type plasminogen activator receptor (uPAR), PLAUR (gene 5329); assay: BSK_BE3C_uPAR: BioMAP Diversity Plus: BE3C Assay for Urokinase-type plasminogen activator receptor (uPAR) Biomarker Activity (AID 2283039); details: primary human bronchial epithelial cells; actives raise or lower the signal
How it was run: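 Steps: dose human primary bronchial epithelial cells, incubate 24 h, measure uPAR by ELISA, then fit gain- or loss-of-signal response bidirectionally relative to DMSO.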

[18] = read-out: Interleukin-6 (IL6), IL6 (gene 3569); assay: BSK_CASM3C_IL6: BioMAP Diversity Plus: CASM3C Assay for Interleukin-6 (IL6) Biomarker Activity for (AID 2283040); details: primary human coronary artery smooth muscle cells; actives raise or lower the signal
[19] = read-out: Matrix Metallopeptidase 1 (MMP1), MMP1 (gene 4312); assay: BSK_BE3C_MMP1: BioMAP Diversity Plus: BE3C Assay for Matrix Metallopeptidase 1 (MMP1) Biomarker Activity (AID 2283024); details: primary human bronchial epithelial cells; actives raise or lower the signal
How it was run: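 MMP1 signal, measured by ELISA after a 24 h chemical exposure of human primary bronchial epithelial cells, is analysed with bidirectional fitting using DMSO as negative control.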

[20] = read-out: Monokine induced gamma interferon (MIG), CXCL9 (gene 4283); assay: BSK_BE3C_MIG: BioMAP Diversity Plus: BE3C Assay for Monokine induced gamma interferon (MIG) Biomarker Activity (AID 2283035); details: primary human bronchial epithelial cells; actives raise or lower the signal;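 further: MIG protein measured by ELISA in BE3C cultures after 24 h of dosing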
How it was run: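 Dose cells (human primary bronchial epithelial), incubate 24 h, quantify MIG by ELISA, then fit concentration–response in both directions relative to DMSO control.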

Measured: AC50

Sequence of human Vitamin D Receptor (VDR), VDR (gene 7421) (P11473 whole entry, looked up, the tested form may be a part): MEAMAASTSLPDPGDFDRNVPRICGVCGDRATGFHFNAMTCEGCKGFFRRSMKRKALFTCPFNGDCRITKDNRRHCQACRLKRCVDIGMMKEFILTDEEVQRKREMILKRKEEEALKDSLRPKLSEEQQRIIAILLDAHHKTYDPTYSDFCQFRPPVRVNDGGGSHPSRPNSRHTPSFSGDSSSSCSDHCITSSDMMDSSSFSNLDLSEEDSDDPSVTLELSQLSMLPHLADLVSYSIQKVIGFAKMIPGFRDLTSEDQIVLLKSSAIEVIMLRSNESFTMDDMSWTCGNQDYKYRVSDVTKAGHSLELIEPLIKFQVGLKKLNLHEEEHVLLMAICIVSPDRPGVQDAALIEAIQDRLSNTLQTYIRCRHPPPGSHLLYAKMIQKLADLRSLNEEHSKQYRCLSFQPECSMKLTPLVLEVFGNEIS

O=C(NCc1ncc(C(F)(F)F)cc1Cl)c1c(Cl)cccc1Cl
not listed: [19] | [20]
inactive: all other assays above

CC(C)(C)c1ccc(O)c(O)c1
active: [3] 5.42 µM | [4] 8.8 µM | [5] 20 µM | [6] 5.52 µM | [12] 17.1 µM
not listed: [20]
inactive: all other assays above

OCCN1CN(CCO)CN(CCO)C1
active: [1] 36.6 µM | [3] 32.1 µM | [4] 14.9 µM | [5] 23.1 µM | [6] 31.5 µM | [9] 29 µM | [10] 33.9 µM | [11] 35.5 µM | [12] 29.8 µM
not listed: [20]
inactive: all other assays above

OCC(F)(F)C(F)(F)C(F)(F)C(F)(F)C(F)(F)C(F)(F)C(F)(F)C(F)(F)C(F)(F)C(F)(F)C(F)(F)F
inactive: [1] | [2] | [19] | [5] | [6] | [7] | [8] | [9] | [10] | [12] | [13] | [15] | [16] | [17] | [18]
active: [3] 271 nM and 201 nM | [5] 0.275 µM | [8] 0.423 µM | [11] 251 nM and 154 nM | [13] 0.218 µM

CCCCC(CC)C(=O)OCCOCCOCCOCCOC(=O)C(CC)CCCC (stereo not drawn)
active: [18] 11.3 µM
not listed: [19]
inactive: all other assays above

CN(C)CCOC(c1ccccc1)c1ccccc1
active: [5] 3.97 µM | [9] 2.27 µM | [12] 2.03 µM
not listed: [2] | [20]
inactive: all other assays above

C=COC(=O)C(C)(C)CCCCCC
active: [1] 33.9 µM | [3] 34.6 µM | [19] 3.97 µM | [4] 37.8 µM | [5] 32.4 µM | [6] 34.3 µM | [8] 20 µM | [9] 32.6 µM | [10] 25.6 µM | [11] 24.8 µM | [12] 30.2 µM | [13] 33.5 µM | [15] 29.4 µM | [16] 20 µM | [18] 32 µM
inactive: [7] | [14] | [17]

N=C(N)c1ccc(OCCCCCOc2ccc(C(=N)N)cc2)cc1
active: [4] 8.61 µM | [5] 7.2 µM | [9] 3.47 µM | [11] 22.7 µM | [13] 24.1 µM | [15] 10.3 µM | [16] 17.5 µM | [18] 20.7 µM
not listed: [20]
inactive: all other assays above

Cc1ccc(N=Nc2c(O)ccc3ccccc23)c(C)c1
active: [4] 19.9 µM | [11] 10 µM | [12] 9.98 µM | [13] 3.88 µM | [15] 10 µM | [16] 10 µM | [17] 4.02 µM
not listed: [2] | [20]
inactive: all other assays above

Oc1ccc(Cc2ccccc2O)cc1
not listed: [4] | [14] | [19]
inactive: all other assays above

COCN(COC)c1nc(N(COC)COC)nc(N(COC)COC)n1
not listed: [19] | [20]
inactive: all other assays above
